Reference: article PMC4336329 (PLoS ONE, 2015)
The whole screen tested about 310,000 compounds, of which about 14,000 (4.5%) showed an effect of 50% or more. Effects have a minus sign here. For the sample, strong results were picked, then their nearest neighbours and some compounds at random.

The compounds below were run against human ether-à-go-go-related gene (hERG) potassium channel (human, UniProt Q12809) (assay: primary screen, population patch clamp on CHO cells stably expressing hERG; higher = less effect of the substance).
Chain of human ether-à-go-go-related gene (hERG) potassium channel (Q12809 whole entry, looked up): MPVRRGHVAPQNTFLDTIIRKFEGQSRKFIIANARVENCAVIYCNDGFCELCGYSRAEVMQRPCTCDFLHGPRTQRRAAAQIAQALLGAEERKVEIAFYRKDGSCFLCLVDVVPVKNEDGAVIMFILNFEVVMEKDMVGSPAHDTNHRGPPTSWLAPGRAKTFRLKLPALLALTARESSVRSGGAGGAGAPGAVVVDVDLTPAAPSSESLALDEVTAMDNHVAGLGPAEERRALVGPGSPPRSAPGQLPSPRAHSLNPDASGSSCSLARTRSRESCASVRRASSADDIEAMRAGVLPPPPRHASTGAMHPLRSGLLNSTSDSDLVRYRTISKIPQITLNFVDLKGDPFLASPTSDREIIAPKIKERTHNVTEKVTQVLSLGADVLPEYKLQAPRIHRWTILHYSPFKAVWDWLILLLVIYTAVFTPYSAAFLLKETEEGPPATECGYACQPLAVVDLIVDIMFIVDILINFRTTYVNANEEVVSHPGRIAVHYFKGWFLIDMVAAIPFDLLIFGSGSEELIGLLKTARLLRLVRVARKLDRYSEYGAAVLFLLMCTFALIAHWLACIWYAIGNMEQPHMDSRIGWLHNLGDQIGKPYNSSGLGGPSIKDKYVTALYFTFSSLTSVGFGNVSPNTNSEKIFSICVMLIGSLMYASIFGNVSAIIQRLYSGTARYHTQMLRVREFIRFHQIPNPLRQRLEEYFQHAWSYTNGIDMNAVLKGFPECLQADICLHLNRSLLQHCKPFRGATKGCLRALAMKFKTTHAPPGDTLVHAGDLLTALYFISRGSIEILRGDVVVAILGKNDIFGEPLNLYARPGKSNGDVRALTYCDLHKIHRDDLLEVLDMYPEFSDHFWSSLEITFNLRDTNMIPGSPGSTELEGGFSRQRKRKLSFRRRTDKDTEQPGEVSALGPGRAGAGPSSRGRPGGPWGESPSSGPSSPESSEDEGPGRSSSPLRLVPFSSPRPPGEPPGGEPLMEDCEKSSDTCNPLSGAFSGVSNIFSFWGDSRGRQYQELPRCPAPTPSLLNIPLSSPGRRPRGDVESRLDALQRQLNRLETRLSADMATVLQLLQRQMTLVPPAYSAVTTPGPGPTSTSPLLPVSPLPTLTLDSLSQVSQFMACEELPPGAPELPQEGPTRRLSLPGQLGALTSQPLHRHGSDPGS
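Note: peak tail current of the secondary pulse compared with the same well before compound.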

Compound	hERG current change (%, negative = inhibition) at 10uM
CCOC(=O)c1c(CCl)nc2ccccc2c1-c1ccccc1	5.72%
C=CCc1ccc(OCCCCN2CC(C)OC(C)C2)c(OC)c1.O=C(O)C(=O)O (stereo not shown)	-25.8%
CCOC(=O)N1CCN(C(=O)/C(=C/c2ccc(N(C)C)cc2)NC(=O)c2ccccc2)CC1	-45.6%
Cc1c(C(=O)N2CCC3(CC2)OCCO3)sc2ncnc(N3CCc4ccccc4C3)c12	-33.7%
NC(=O)COC(=O)CC(c1ccccc1)c1ccccc1	4.16%
O=C(Cc1ccc(Br)cc1)NCCc1ccc(F)cc1	11.3%
C=CCSc1nsc(NC(=O)Nc2ccc(F)cc2)n1	22.1%
CCOc1cccc(=O)c2c(C)n(Cc3ccccc3)c(C)c12	11.8%
Cc1nn(-c2ccccc2)c(Cl)c1/C=N/Nc1ccc(Cl)c(C(=O)O)c1	21.3%
CC1CCN(CCCCOc2ccccc2Br)CC1	-48.9%
O=C(c1ccc(S(=O)(=O)c2ccccc2Cl)c([N+](=O)[O-])c1)N1CCCCCC1	-11%
Cc1ccc(CN2CCN(Cc3ccccc3F)CC2)cc1.O=C(O)C(=O)O	-12.2%
COc1ccc(CN2CCN(c3ccccn3)CC2)c(OC)c1C.O=C(O)C(=O)O	-37.1%
CNS(=O)(=O)Cc1ccc2[nH]cc(CCN(C)C)c2c1	10.6%
CCCCn1c(SCC(=O)Nc2cc(C)on2)nnc1-c1cccs1	-48.3%
COC(=O)C1=C(c2ccc(OC)c(OC)c2)C[C@@H]2CC[C@H]1N2C(=O)NCCCOC(C)C	15.3%
Cc1c(C=O)cnn1CCC(=O)O	4.76%
CCN(CC(=O)NCc1ccc(Cl)cc1)C(=O)Cc1ccccc1[N+](=O)[O-]	-63.4%
COc1cccc(NC(=O)CN2CCN(CC(=O)Nc3ccccc3Cl)CC2)c1	-61%
O=C(CN1CCN(C(=O)c2cncn2-c2ccc(F)cc2)CC1)Nc1ccccc1C(F)(F)F	-70%
O=c1oc2ccccc2c(N2CCCCC2)c1CN1CCCCC1	-18.4%
CC[C@]1(c2ccccc2)C(=O)N(C(=O)OC)N1C(=O)OC	25.2%
